Assay [1] in a line: E. coli DRC41 culture turbidity changes, primary screen, E. coli filamentation inducer project, strain DRC41, OD650, 48 h (AID 1152).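 Further: E. coli MC1000 strain DRC41 lacking acrAB efflux pump and sulA.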 The note with it: E. coli DRC41 (acrAB sulA), higher = more signal, called active from +8 up or from −8 down.
Assay [2] in a line: small-molecule binders of probe aLefty1, primary screen, biochemical, small-molecule microarray, 635/667 nm fluorescence (AID 1153).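 Further: score merges spot fluorescence with signal-to-noise ratio from the scanned slide images.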 As to conditions: higher = more signal.
Assay [3] is described as follows: PSAC antagonists in infected red cells, primary screen, cell-based, P. falciparum Indochina, OD700, 1 h (AID 1154). The note with it: P. falciparum Indochina infected RBC osmotic lysis, higher = more signal, called active from +8 up or from −8 down.
A short description of assay [4]: PSAC antagonists in infected red cells, primary screen, cell-based, P. falciparum Indochina, OD700, 2 h (AID 1155).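 Further: lysis reports solute entry through the parasite surface anion channel PSAC; channel blockers reduce lysis of infected cells.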 The note with it: P. falciparum Indochina infected erythrocytes, osmotic lysis OD700; higher = more signal, called active from +8 up or from −8 down.
The nature of assay [5]: osmotic lysis modulators in infected erythrocytes, primary screen, PSAC antagonist project, cell-based, P. falciparum Indochina, OD700, 3 h (AID 1156). The note with it: higher = more signal, called active from +8 up or from −8 down.
The nature of assay [6]: PSAC antagonists in infected red cells, primary screen, cell-based, P. falciparum Indochina, OD700, 18 h (AID 1157). The note with it: P. falciparum Indochina infected erythrocytes, osmotic lysis OD700, 18 h; higher = more signal, called active from +8 up or from −8 down.
Assay [7] in a line: modulators of S6 phosphorylation in cells, primary screen, cell-based, A549, cytoblot, luminescence, serum-stimulated (AID 1158).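 Further: serum-stimulated A549 lung adenocarcinoma cells; signal is phosphorylated S6 detected by cytoblot immunostaining with HRP secondary.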 The note with it: A549 phospho-S6 cytoblot, 5 h, higher = more signal.
The target of assay [8] is NADPH oxidase 2 (Homo sapiens) (UniProt P04839). Nature of the assay: NOX2-dependent H2O2 signal modulators, primary screen, NOX inhibitor project, cell-based, HEK293-NOX2, PMA-stimulated, Amplex Red fluorescence (AID 1159). Further: test concentration not given here. As to conditions: 45 min, higher = more signal, called active from +8 up or from −8 down.
Assay [9] addresses NADPH oxidase 4 (Homo sapiens) (UniProt Q9NPH5). Nature of the assay: NOX4-dependent H2O2 signal modulators, primary screen, NOX inhibitor project, cell-based, HEK293-NOX4, tetracycline-induced, Amplex Red fluorescence (AID 1160). The note with it: 45 min, higher = more signal, called active from +8 up or from −8 down.
The target of assay [10] is NADPH oxidase 5 (Homo sapiens) (UniProt Q96PH1). Nature of the assay: NOX5-dependent H2O2 signal modulators, primary screen, NOX inhibitor project, cell-based, HEK293-NOX5, Amplex Red fluorescence (AID 1161). The note with it: HEK293-NOX5, ionomycin, 45 min, higher = more signal.

Our source for the z-score and composite z-score values is PubChem BioAssay.

Calls of active or inactive are those of the source.

Chain of NADPH oxidase 4 (Homo sapiens) (Q9NPH5 whole entry, looked up): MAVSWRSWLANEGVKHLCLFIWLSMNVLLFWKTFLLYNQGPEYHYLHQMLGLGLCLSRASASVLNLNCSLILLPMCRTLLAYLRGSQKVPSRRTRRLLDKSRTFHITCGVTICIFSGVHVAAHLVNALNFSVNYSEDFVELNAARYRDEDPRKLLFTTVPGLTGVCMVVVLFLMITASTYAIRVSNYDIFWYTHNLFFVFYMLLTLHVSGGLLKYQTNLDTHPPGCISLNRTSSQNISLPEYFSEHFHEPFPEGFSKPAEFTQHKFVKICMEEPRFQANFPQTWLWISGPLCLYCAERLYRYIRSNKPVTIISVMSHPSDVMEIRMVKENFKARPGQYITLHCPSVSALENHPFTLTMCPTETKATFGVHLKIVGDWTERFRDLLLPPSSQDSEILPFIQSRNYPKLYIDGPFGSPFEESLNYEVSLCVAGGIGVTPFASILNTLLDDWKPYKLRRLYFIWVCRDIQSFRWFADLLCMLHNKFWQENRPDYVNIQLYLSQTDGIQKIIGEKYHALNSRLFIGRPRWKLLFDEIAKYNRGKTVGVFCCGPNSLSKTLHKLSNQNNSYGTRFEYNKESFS
Chain of NADPH oxidase 2 (Homo sapiens) (P04839 whole entry, looked up): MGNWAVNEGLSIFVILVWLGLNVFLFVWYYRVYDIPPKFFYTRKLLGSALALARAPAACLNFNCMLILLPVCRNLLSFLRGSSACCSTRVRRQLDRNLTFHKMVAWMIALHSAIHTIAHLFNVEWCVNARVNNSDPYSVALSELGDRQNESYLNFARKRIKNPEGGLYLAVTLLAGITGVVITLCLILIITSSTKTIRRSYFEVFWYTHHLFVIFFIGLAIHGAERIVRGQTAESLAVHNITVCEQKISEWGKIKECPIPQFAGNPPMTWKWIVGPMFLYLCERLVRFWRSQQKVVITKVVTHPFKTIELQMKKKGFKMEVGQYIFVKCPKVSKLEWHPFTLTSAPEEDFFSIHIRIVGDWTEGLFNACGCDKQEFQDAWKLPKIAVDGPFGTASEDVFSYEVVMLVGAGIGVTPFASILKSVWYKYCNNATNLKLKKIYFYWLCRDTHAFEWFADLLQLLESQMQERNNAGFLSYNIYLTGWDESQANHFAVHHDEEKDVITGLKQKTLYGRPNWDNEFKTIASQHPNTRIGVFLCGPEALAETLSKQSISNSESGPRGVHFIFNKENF
Chain of NADPH oxidase 5 (Homo sapiens) (Q96PH1 whole entry, looked up): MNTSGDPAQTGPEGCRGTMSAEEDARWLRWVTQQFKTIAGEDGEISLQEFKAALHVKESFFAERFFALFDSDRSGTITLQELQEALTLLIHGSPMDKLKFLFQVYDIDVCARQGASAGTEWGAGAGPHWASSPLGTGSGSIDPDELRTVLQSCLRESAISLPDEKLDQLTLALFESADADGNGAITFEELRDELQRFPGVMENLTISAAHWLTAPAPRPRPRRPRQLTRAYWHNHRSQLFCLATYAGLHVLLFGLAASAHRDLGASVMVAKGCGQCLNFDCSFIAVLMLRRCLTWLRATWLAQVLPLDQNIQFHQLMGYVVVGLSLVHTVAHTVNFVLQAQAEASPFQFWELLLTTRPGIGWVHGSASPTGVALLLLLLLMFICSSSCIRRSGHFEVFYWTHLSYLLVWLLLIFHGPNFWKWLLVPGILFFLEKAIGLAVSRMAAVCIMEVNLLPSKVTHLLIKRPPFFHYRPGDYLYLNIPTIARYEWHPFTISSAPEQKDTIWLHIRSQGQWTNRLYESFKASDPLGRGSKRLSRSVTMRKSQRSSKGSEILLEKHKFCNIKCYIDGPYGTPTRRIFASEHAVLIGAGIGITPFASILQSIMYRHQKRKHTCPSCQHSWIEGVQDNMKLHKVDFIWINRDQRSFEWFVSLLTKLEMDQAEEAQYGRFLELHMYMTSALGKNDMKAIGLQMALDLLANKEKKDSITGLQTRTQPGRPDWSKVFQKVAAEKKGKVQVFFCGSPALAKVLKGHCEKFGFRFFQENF

For the compound `COC(=O)[C@@]1(Cc2ccc(OC)cc2)[C@H]2c3cc(C(=O)N(C)C)n(Cc4nc5ccccc5[nH]4)c3C[C@H]2CN1C(=O)c1ccccc1`, the z-score in assay [1] is -2.02 (inactive); in assay [3] it was 2.03 (inactive); in [4] it was 0.724 (inactive); in assay [5], 0.482 (inactive); in assay [6] it was 1.25 (inactive); in assay [7] it was 0.123. Besides, the z-score is 0.576 (inactive) in assay [8], 1.85 (inactive) in [9] and 2.4 in assay [10]. Moreover, in assay [2], the composite z-score came out at 0.905.

Take `CC(C)C(O)C1C=CC2C(=O)N(C)C(=O)C2N1Nc1ccccc1` (stereo not given): the z-score in assay [1] is -0.532 (inactive); in [3], -0.162 (inactive); in assay [4], 1.18 (inactive); in [5] it was 0.448 (inactive); in assay [6] it was 0.778 (inactive); in [7] it was -0.679. Moreover, the results for the z-score in assay [8], in [9] and in assay [10] were -1.43 (inactive), -3.72 (inactive) and -2.93, respectively. In [2], the composite z-score was 0.124.

Turning to `COCC(=C=CC[C@H](O)c1cccc(OCCO)c1)C[C@H](O)c1ccccn1`, the z-score in assay [1] is 0.941 (inactive); in assay [3], 8.86 (active); in [4] it was 1.16 (inactive); in [5], 1.49 (inactive); in assay [6], 0.674 (inactive); in assay [7], 0.789. The z-score is -0.142 (inactive) in assay [8], 0.154 (inactive) in assay [9] and -0.772 in assay [10]. The composite z-score in assay [2] is -0.198.

As to `C=C(COC)/C(=C/C[C@@H](OC(=O)c1ccncc1)c1ccc(CO)o1)c1cnc2ccccc2c1`, the z-score is 0.149 (inactive) in assay [1]; 4.66 (inactive) in assay [3]; 1.24 (inactive) in [4]; 1 (inactive) in assay [5]; 0.234 (inactive) in assay [6]; -0.188 in assay [7]. Moreover, the values for the z-score in assay [8], in assay [9] and in [10] were -0.627 (inactive), -1.24 (inactive) and -1.54, respectively. In addition, in [2], the composite z-score came out at 0.471.

Turning to `O=C1O[C@@H](c2ccccc2)[C@@H](c2ccccc2)N2[C@@H](c3ccc(O)cc3)[C@]3(C(=O)Nc4ccc(C#CCCO)cc43)[C@@H](C(=O)Nc3nc4ccccc4s3)[C@H]12`, the z-score in [1] was 0.341 (inactive); in assay [3], 1.35 (inactive); in [4], 1.19 (inactive); in [5], -0.743 (inactive); in [6], 1.63 (inactive); in assay [7], -0.435. In addition, the z-score is 1.1 (inactive) in assay [8], 0.604 (inactive) in [9] and -0.073 in [10]. This compound registered a composite z-score in assay [2] of 0.139.

In the case of `COc1ccccc1CN1C(=O)c2ccccc2[C@@H](C(=O)NC(C)C)[C@@H]1c1ccc(CO)cc1`, the z-score in [1] is 0.671 (inactive); in [3] it was 1.18 (inactive); in assay [4], 0.525 (inactive); in assay [5] it was 0.797 (inactive); in assay [6], 0.376 (inactive); in [7], 0.0984. The z-score in assay [8] was 0.372 (inactive); in [9], 1.44 (inactive); in assay [10] it was 0.976. Also, the composite z-score in assay [2] was 0.211.

Take `COC(=O)[C@H](Cc1ccccc1)N1CC(/C=C/C2CC2)=C[C@@H]1[C@@H](O)Cc1ccccc1`: the z-score is 0.974 (inactive) in [1]; 1.97 (inactive) in assay [3]; 0.189 (inactive) in assay [4]; -0.427 (inactive) in [5]; 0.401 (inactive) in assay [6]; 0.306 in assay [7]. The z-score in assay [8] is -0.193 (inactive); in [9], 0.058 (inactive); in assay [10], 0.424. For the same compound, in assay [2], the composite z-score amounted to 0.0082.

For `COCCOC(=O)N1C(=O)[C@@]2(c3cc(C#CC4=CCCCC4)ccc31)[C@H](c1ccccc1OCCO)N1[C@H](c3ccccc3)[C@H](c3ccccc3)OC(=O)[C@H]1[C@@H]2C(=O)N1CCc2cc(OC)c(OC)cc2C1`, the z-score was -0.26 (inactive) in assay [1]; 2.7 (inactive) in assay [3]; 1.85 (inactive) in assay [4]; 0.578 (inactive) in assay [5]; 1.02 (inactive) in assay [6]; 0.128 in [7]. Besides, the z-score in assay [8] is 1.41 (inactive); in [9] it was 0.739 (inactive); in assay [10], 1.53. For the same compound, the composite z-score in [2] is -0.715.

Take `COC(=O)[C@@]1(Cc2ccccc2)[C@H]2c3cc(C(=O)N4CCCC4)n(C[C@H](O)CO)c3C[C@H]2CN1C(=O)c1ccccc1`: the z-score is -1.22 (inactive) in assay [1]; 0.975 (inactive) in assay [3]; 0.192 (inactive) in assay [4]; 0.218 (inactive) in [5]; 0.592 (inactive) in assay [6]; -0.26 in assay [7]. The z-score in [8] was 0.223 (inactive); in [9], -0.303 (inactive); in [10] it was -1.45. The compound further displayed a composite z-score in [2] of -0.165.

Regarding `CCCN1C(=O)[C@]2(Cc3ccccc3)N=C(c3ccc(OCCCO)cc3)O[C@@H]2c2ccccc21`, the z-score in [1] is 0.655 (inactive); in [3], 34 (active); in assay [4] it was 27.2 (active); in assay [5], 1.25 (inactive); in [6] it was 4.25 (inactive); in assay [7], 1.56. Moreover, the results for the z-score in [8], in assay [9] and in [10] were -2.25 (inactive), 0.187 (inactive) and -1.27, respectively. Besides, the composite z-score in assay [2] was 0.268.

Take `O=c1cccc(-c2cccc(Cl)c2)o1`: the z-score in assay [1] was 0.457 (inactive); in [3], 25.8 (active); in assay [4], 10.2 (active); in assay [5], -0.51 (inactive); in assay [6], 1.27 (inactive); in [7], -0.717. Further, the z-score in assay [8] was -0.16 (inactive); in assay [9] it was -1.92 (inactive); in [10], -0.541. For the same compound, the composite z-score in assay [2] is -0.0057.

Take `O=C1O[C@H](c2ccccc2)[C@H](c2ccccc2)N2[C@H]1[C@@H](C(=O)O)[C@]1(C(=O)Nc3ccccc31)[C@H]2c1ccc(O)cc1`: the z-score was -0.611 (inactive) in assay [1]; 1.26 (inactive) in assay [3]; 0.789 (inactive) in assay [4]; -0.236 (inactive) in [5]; 0.678 (inactive) in assay [6]; 0.374 in assay [7]. Further, the figures for the z-score in [8], in assay [9] and in [10] were -0.295 (inactive), -0.697 (inactive) and 1.31, respectively. In assay [2], this compound showed a composite z-score of -0.0501.

Regarding `[N-]=[N+]=NCc1ccccc1C[C@@]1(C(=O)N2CCCCC2)N=C(c2ccc(OCCCO)cc2)O[C@@H]1c1ccccc1N=[N+]=[N-]`, the z-score in [1] is 0.842 (inactive); in [3] it was 31.2 (active); in assay [4], 30.4 (active); in assay [5] it was 2.6 (inactive); in [6], 3.27 (inactive); in assay [7] it was -0.0417. Besides, the z-score in assay [8] was 1.2 (inactive); in assay [9], -0.0332 (inactive); in [10] it was -1.27. Further, in assay [2], the composite z-score is -0.126.
